Bioassay records: PubChem, National Center for Advancing Translational Sciences (NCATS)
Luciferase inh: Firefly luciferase inhibition profiling of diverse chemical library using quantitative high-throughput screening; purified P. pyralis luciferase, luminescence, biochemical; Luciferin 4-monooxygenase (Photinus pyralis), P08659; Potency, µM (series often up to 115 µM), hits mostly inhibitors; 2.5% of 76,000 active; note: nearly all actives have a fitted effect of over 65% in size
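Purified 10nM P. pyralis luciferase with 10uM D-luciferin and 10uM ATP in 50mM Tris acetate pH 7.5, 10mM Mg acetate, 0.01% Tween-20, 0.05% BSA. qHTS titration; luminescence read by CCD imager.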
GPT2 inh: Primary qHTS assay for inhibitors of Glutamate pyruvate transaminase 2 (GPT2); Alanine aminotransferase 2 (Homo sapiens), Q8TD30; Recombinant GPT2, coupled pyruvate oxidase/HRP Amplex Red fluorescence; Potency, µM (series often up to 57.7 µM), for inactives: at the top dose activity change, negative = inhibition, most hits filed as inhibitors; 0.25% of 100,000 active; AID 1671188, 2021; note: nearly all actives have a fitted effect of over 60% in size
Target sequence (Q8TD30 whole entry, looked up): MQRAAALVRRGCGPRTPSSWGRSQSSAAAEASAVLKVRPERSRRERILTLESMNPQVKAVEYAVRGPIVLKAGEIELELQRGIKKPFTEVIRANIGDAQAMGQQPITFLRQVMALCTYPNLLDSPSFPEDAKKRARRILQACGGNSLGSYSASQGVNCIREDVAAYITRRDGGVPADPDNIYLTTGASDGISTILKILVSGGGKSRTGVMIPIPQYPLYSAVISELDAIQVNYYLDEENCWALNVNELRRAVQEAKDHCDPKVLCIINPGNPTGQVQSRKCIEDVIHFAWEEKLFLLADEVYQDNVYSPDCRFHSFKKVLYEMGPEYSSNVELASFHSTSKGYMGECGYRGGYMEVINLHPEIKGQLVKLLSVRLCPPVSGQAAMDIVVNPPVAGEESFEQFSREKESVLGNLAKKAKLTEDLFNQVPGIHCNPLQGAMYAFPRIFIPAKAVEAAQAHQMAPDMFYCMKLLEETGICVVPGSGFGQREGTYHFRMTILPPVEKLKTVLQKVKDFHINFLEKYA
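Fluorescence read-out: pyruvate from GPT2 turnover coupled to pyruvate oxidase, HRP and Amplex Red (0.2mM ThPP, 0.2U/mL PO and HRP, 50uM Amplex final). Substrates 250uM a-KG, 2mM L-alanine; enzyme 10ng/uL; 30 min RT.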
NIH3T3 tox: Cytotoxic Profiling in NIH 3T3 Cell Line of Diverse Libraries Using Quantitative High-Throughput Screening. 4.3% of 94,000 active. Potency, µM (titrated, usually from 96.7 µM), for the others: top-dose activity change, negative = cytotoxicity, most hits filed as inhibitors. AID 1345082, 2018. NIH 3T3 viability, CellTiter-Glo ATP luminescence, 48-72 h; note: nearly all actives have a fitted effect of over 55% in size
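Cytotoxicity is measured as loss of cellular ATP: NIH 3T3 cells (400/well) are exposed to compound for 48 or 72 hr at 37 °C, then CellTiter-Glo luminescence is imaged after 10 min at room temperature.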
NPR1 antag: Natriuretic polypeptide receptor (hNpr1) antagonism - Primary qHTS | Atrial natriuretic peptide receptor 1 (Homo sapiens), P16066 | HEK293 hNpr1 GloSensor cGMP, ANP-stimulated luminescence | 1.6% of 76,000 active | AID 1347048, 2019 | Potency, µM (titrated, usually from 46.3 µM), for inactives: top-dose activity change, negative = inhibition, most hits filed as inhibitors; calls by dose curve; note: nearly all actives have a fitted effect of over 60% in size
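HEK293 cells stably expressing human Npr1 and cGMP GloSensor pGS-40F, loaded 2 h with 2% GloSensor reagent, given compound 30 min at room temperature. Luminescence read before and 20 min after 0.1 nM hNppA.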
HEK293 tox: Cytotoxic Profiling in HEK 293 Cell Line of Diverse Libraries Using Quantitative High-Throughput Screening; HEK 293 viability, ATP luminescence (CellTiter-Glo), 48-72 h; 6.6% of 94,000 active; AID 1345083, 2018; Potency, µM (top dose mostly 115 µM), for the others: top-dose activity change, negative = cytotoxicity, actives largely listed as inhibitors; note: nearly all actives have a fitted effect of over 60% in size
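CellTiter-Glo luminescence (cellular ATP) was read after 48 or 72 hr of compound exposure at 37 degree Celsius. Cells were HEK 293 plated at 250 cells/well.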
* = called active by the depositor; i = inactive; ? = inconclusive; nt = no result shown; ! = not active in a repeat; [ ] = another dose, or the depositor's remark. Compounds with a hit are over-represented: about 10% of the library has one in this group of screens. Unless noted, calls come from the whole dose curve; as a rule, active = well fitted curve in the direction sought with a large enough effect; inconclusive = small, poorly fitted or top-dose-only effect, or another doubt; inactive = no such curve, though single readings can be large; an effect the other way counts as inactive or inconclusive. % is set by controls: 0 for no effect and ±100 for the full control effect; potency is the fitted concentration of half-maximal effect.

SMILES	Luciferase inh	GPT2 inh	NIH3T3 tox	NPR1 antag	HEK293 tox
CC1Oc2ccc(NC(=O)c3ccc(F)cc3)cc2CN(Cc2ccccc2F)C1=O (stereo not drawn)	i	i	?	-6%	45µM*
Cc1nc(C)c(C(=O)N2CC(C)(C)C(C)(O)C2)s1 (stereo not drawn)	i	?	-19%	2%	-14%
COc1ccc(NC(=O)c2cc3n(n2)CC(c2ccc4c(c2)OCO4)OC3)cc1OC (stereo not drawn)	i	i	-11%	-17%	?
COc1ccc(Nc2ccnc(N3CCC(NC(=O)c4ccc(Cl)cc4)CC3)n2)cc1	nt	3%	?	nt	?
O=C(CCC[C@@H]1[C@H]2CCCN3CCC[C@@H](CN1S(=O)(=O)c1cccc(F)c1)[C@@H]23)N1CCOCC1	i	i	i	1%	-6%
COc1cccc(-c2cnc3n[nH]c(-c4ccc(F)cc4C)c3n2)c1	i	-34%[88.5 µM]	?	-10%[70.6 µM]	-23%[172 µM]
CSc1cccc(NC(=O)c2ccc3c(c2)N(C)C2CCCCN2C3=O)c1 (stereo not drawn)	?	i	?	-7%	40µM*
O=C(NCc1ccc(F)c(F)c1)c1ccc2nnc(-c3cccc(C(F)(F)F)c3)n2c1	nt	i	25µM*	nt	32µM*
CN1[C@@H](CCC(=O)N2CCOCC2)CNC(=O)[C@@H]2[C@H]1CCN2Cc1nc2ccccc2n1C	i	-18%	?	4%	2%
Cc1cnc(CC2CCCN(Cc3ccc(F)cc3F)C2)n1Cc1ccccc1 (stereo not drawn)	nt	-2%	?	nt	?
O=C(NCC(F)F)c1nc2cccnc2n(C2CCCC2)c1=O	nt	0%[88.5 µM]	?	nt	?
COc1ccc(-c2[nH]nc3ncc(C(=O)Nc4ccn(C)n4)nc23)c(C)c1	i	-1%[88.5 µM]	?	-1%[70.6 µM]	89µM*
COc1ccc(NC(=O)N2CC3CN(C)CC(C2)O3)cc1	i	i	-9%	-2%	3%
CC(C)CN1CCN(c2cc(Cl)ncn2)C(=O)C1	i	-4%[88.5 µM]	-33%[138 µM]	18%[70.6 µM]	?
COCC1CN(Cc2cnn(C(C)C)c2)CC12CCNCC2 (stereo not drawn)	i	?	-10%	1%	-2%
Cc1noc(C)c1[S+](=O)([O-])NC1CCN(c2nccc(Nc3ccccc3F)n2)CC1	nt	i	?	nt	?
COC[C@H]1NC(=O)CC[C@H]1C(=O)N1CCN(c2cccc(OC)c2)CC1	nt	i	0%	nt	1%
COc1ccccc1CN1Cc2[nH]cnc2C[C@H]1c1nc(-c2cccc(C)c2)no1	i	-1%[88.5 µM]	71µM*	-26%[70.6 µM]	63µM*
CN1CC(=O)N(C2CCC2)Cc2c1ncnc2N1CCOCC1	nt	-18%	i	nt	i
CCNC(=O)N1Cc2[nH]cnc2C[C@H]1c1nc(-c2ccc(F)c(Cl)c2)no1	i	-8%[88.5 µM]	?	-23%[70.6 µM]	?
O[C@H]1CC[C@@H](Cc2cc(CN3CCOCC3)on2)O[C@@H]1CNCc1ccccc1	i	i	-8%[138 µM]	0%[70.6 µM]	-13%[172 µM]
O=C(c1nc2cccnc2n(C2CC2)c1=O)N1CCN(C(=O)C2CC2)CC1	nt	-13%	-6%	nt	-1%
CN1CC[C@H](c2nc3ccc(C(F)(F)F)cc3[nH]2)C1	?	-19%[88.5 µM]	?	-12%[70.6 µM]	112µM*
COc1ccc(Nc2cnc3ccc(-c4ccccc4)nn23)cc1	?	i	?	-12%[70.6 µM]	71µM*
Cc1ccc2nc(NC(=O)CSc3nc4c(c(=O)n3-c3ccccc3)SCC4)sc2c1	nt	2%	nt	nt	nt
SMILES	Luciferase inh	GPT2 inh	NIH3T3 tox	NPR1 antag	HEK293 tox
CC1(C)CCC2=C(O1)c1ccccc1C(=O)C2=O	nt	3.4µM*!	nt	nt	nt
COC(=O)CNC(=O)c1nc(-c2c(C)cccc2C)c2ccccn12	?	i	-21%	0%	?
O=C(O)CCC(=O)N1CCC2(CC1)Cc1ccccc1N(C(=O)C1CCCC1)C2	nt	i	?	nt	-17%
CCN(CC)C(=O)N1CCCCC1c1nc(CCOc2ccc(F)cc2)no1 (stereo not drawn)	nt	i	?	nt	?
Cn1cc(CN2C[C@@H](F)[C@@H](OCc3nc4ccc(C#N)cc4[nH]3)C2)c2ccccc21	i	2%[88.5 µM]	89µM*	?	89µM*
COC(=O)[C@@H]1Cc2c([nH]c3ccccc23)[C@H]2C[C@@H](NCCO)C[C@@H](c3ccccc3)N21	?	2%[88.5 µM]	32µM*	-16%[70.6 µM]	40µM*
CC(=O)Oc1c(-c2ccc(NC(=O)c3ccco3)cc2)c(-c2cccc(C)c2)nn1-c1cccc(F)c1	i	?	?	-13%	?
COc1ccc(Nc2ccc3nnc(-c4ccc(C)cn4)n3n2)cc1	i	1%[88.5 µM]	?	-7%[70.6 µM]	71µM*
COc1cccc(CN2CCCC(c3nc(-c4cccnc4)no3)CCNC(=O)CC2)c1 (stereo not drawn)	i	i	?	2%	?
O=C(NC1CN(c2ccnc3ccnn23)C1)c1ccncc1	nt	i	-12%[138 µM]	nt	-9%[172 µM]
CCOCC1(C)COc2ccc(C(=O)Nc3ccccn3)cc2N1 (stereo not drawn)	16µM*	-3%[88.5 µM]	?	?	?
Fc1ccc(-c2ccc3ncc(Nc4ccc5c(c4)OCO5)n3n2)cc1	i	?	?	-11%[70.6 µM]	79µM*
COc1ccccc1C(=O)N1CC(CNc2cccnc2)C2(C1)CN(c1ccccc1)C2 (stereo not drawn)	i	-9%[88.5 µM]	?	-6%[70.6 µM]	?
c1ccc(CCCN2CC[C@H](c3nc4ccccc4s3)C2)cc1	?	-17%[88.5 µM]	89µM*	-20%[70.6 µM]	100µM*
O=C(COc1ccccc1)N1CCC(n2cc(-c3nc(-c4ccccc4)no3)nn2)CC1	i	i	13µM*	0%	?
COc1ccc(-c2cnc3[nH]cc(CC(=O)NCc4cnccn4)c3c2)cc1	?	1%[88.5 µM]	32µM*	1%[70.6 µM]	?
O=C(NCc1ccc(Cl)cc1)c1ccc2nnc(-c3cc(C(F)(F)F)cc(C(F)(F)F)c3)n2c1	nt	i	?	nt	14µM*
Cc1cc(C)c(CNC(=O)c2nc(-c3cccc(O)c3)cc3c2ccn3C)c(=O)[nH]1	i	-7%[88.5 µM]	25µM*	-3%[70.6 µM]	?
CN1CCCC(CN(C)C(=O)c2cc(-c3cnn(CCO)c3)nc3ccccc23)C1 (stereo not drawn)	i	-3%	2%	0%	-27%
COc1ncccc1-c1nc(-c2c(C)noc2C)cc2c1cc(C)n2CCN(C)C	i	4%[88.5 µM]	10µM*	3%[70.6 µM]	?
Cc1noc(C)c1-c1cc2cc(CNC3CC3)oc2c(NC2CCN(C)CC2)n1	i	?	?	-2%[70.6 µM]	40µM*
O=C(NC1CCN(c2cc(-c3ccccc3)[nH]n2)CC1)c1ccc(Cl)cc1	i	5%	20µM*	-27%	?
